Mot1-301 SUMO – blocks SUMOylation pathway, rescuing yeast Mot1-301 growth. growth rescue, % at 18.8 µM. actives 1% (n = 320,000). S. cerevisiae Mot1-301 growth rescue, ATP luminescence, 38.5C; percent above DMSO median, 100 means doubled;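 active = every valid replicate shows activation above 250% relative to neutral control wells; inactive = the rest, any valid replicate at or below 250%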
PfHsp90 yeast 2 – inhibits growth of yeast expressing Plasmodium falciparum Hsp90; S. cerevisiae expressing PfHsp90, BacTiter-Glo ATP, 48 h; yeast lacking PDR1 and PDR3 efflux regulators; inhibition, % at 9.4 µM; actives 0.32% (n = 310,000); AID 504621;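 active = every replicate shows inhibition above about 80%, whatever the replicate mean, limit read from the data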
tim10-1 inh – growth inhibitors of tim10-1 mutant yeast | S. cerevisiae tim10-1 ts strain growth, BacTiter-Glo, 24 h | inhibition, % at 20 µM | actives 2.2% (n = 330,000) | AID 463190;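 active = inhibition of at least 40%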;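 also: mutant grown at 25 °C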
tim23-1 inh – tim23-1 yeast growth inhibition; AID 463212; S. cerevisiae tim23-1 growth, BacTiter-Glo luminescence, 24 h; actives 1.3% (n = 330,000); inhibition, % at 20 µM;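 active = growth inhibition of the mutant yeast at or above 50%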;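 also: temperature-sensitive mutant grown at 25 °C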
TIM10 inh – growth inhibitors of TIM10 yeast strain | actives 1.4% (n = 330,000) | S. cerevisiae TIM10 strain growth, BacTiter-Glo luminescence, 24 h | inhibition, % at 10 µM | AID 463195;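 active = inhibition of 40% or more at the single tested concentration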;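 also: wild-type TIM10 isogenic control strain grown at permissive 25 °C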
tim10-1 confirm – confirmation of tim10-1 mutant yeast growth inhibitors. shares compounds with tim10-1 inh. actives 56% (n = 7,400). inhibition, % at 20 µM. AID 463213. S. cerevisiae tim10-1 ts strain growth, BacTiter-Glo, 24 h;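 active = inhibition of yeast growth at or above a set limit in either of two repeat tests at 20 µM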;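 also: tim10-1 mutant grown at permissive 25 °C to find synthetic lethal compounds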
Numbers stand for hits; n = inactive; x = no result shown. Only some compounds are listed: those with a hit (about 4.4% of all), similar ones and a draw of the others.

SMILES	Mot1-301 SUMO	PfHsp90 yeast 2	tim10-1 inh	tim23-1 inh	TIM10 inh	tim10-1 confirm
COC(=O)c1ccccc1NC(=O)CSc1nncn1-c1ccccn1	n	n	n	n	n	x
Cc1ccccc1NC(=O)c1cc(N)ccc1N1CCCCC1	n	x	41.3	n	n	31.8
CCCCCCCCn1cc(C(C)=O)c(=O)[nH]c1=O	n	x	n	n	n	x
O=c1c(/C=N\NS(=O)(=O)c2ccccc2)coc2ccc(Cl)cc12	n	n	n	n	n	x
CCn1c(=O)c(C(=O)Nn2c(C)nc3ccccc3c2=O)c(O)c2ccccc21	n	x	42.7	n	n	n
COc1ccc(OC)c(/C=C2\SC(N3CCCC(C)C3)=NC2=O)c1 (centres undefined)	n	n	43	n	n	n
COc1ccccc1C(=O)NCCC(=O)N1CC(C)OC(C)C1 (centres undefined)	x	n	x	x	x	x
COc1cccc(-c2nn(C)c3sc(C(=O)NCc4ccccn4)cc23)c1	n	n	45.2	n	n	n
O=C(Nc1ccccc1N1CCN(C(=O)c2ccc(Cl)cc2)CC1)c1ccc([N+](=O)[O-])o1	n	n	44	n	n	n
CN(C)C(=O)CCc1ccc2c3c([nH]c2c1)[C@]1(C)[C@@H](C(=O)N2CCOCC2)C[C@H](CC(=O)NCc2cccc(C(F)(F)F)c2)C(=O)N1CC3	x	n	n	n	n	x
O=C(N/N=C/C(Br)=C/c1ccccc1)c1ccncc1	n	n	n	n	n	x
CCN(CC)S(=O)(=O)c1ccc(N2CCc3cc(OC)c(OC)cc3C2)nc1	n	n	n	n	n	x
COC(=O)c1c(NC(NC(=O)C(C)C)C(Cl)(Cl)Cl)sc2c1CCC2 (centres undefined)	n	n	44	n	n	n
COc1ccc(NC(=O)CSc2ccccn2)cc1OC	x	n	n	n	n	x
O=C(CN1C(=O)/C(=C\C=C\c2ccccc2)SC1=S)Nc1ccc(F)cc1	n	n	40.1	n	n	n
CCCc1[nH]c2ccc(C#N)cc2c1CCC	n	n	53	n	n	33
O=C(c1ccccc1)N(C(=O)c1ccccc1)N1CCCC1	x	n	x	x	x	x
COc1ccc(CCn2c(N)c(C(=O)NCc3ccco3)c3nc4ccccc4nc32)cc1	n	n	n	n	n	x
Cc1cc(C)nc(NC(=O)c2ccc([N+](=O)[O-])o2)n1	n	n	n	n	n	x
COc1ccccc1N(C)S(=O)(=O)c1ccc(C(=O)Nc2ccc(N3CCOCC3)cc2)cc1	n	n	47	n	n	33
CC(=O)Nc1cc(C(F)(F)F)ccc1OCCOc1ccccc1	n	n	46.8	n	n	n
COc1ccc(OC)c(NC(=O)COc2ccc3c(c2)CCC3)c1	n	n	n	n	n	x
O=C(/C=C/c1cccc([N+](=O)[O-])c1)N1CCOCC1	n	n	n	n	n	x
COc1ccc(CCNC(=O)NC23CC4CC(CC(C4)C2)C3)cc1	n	n	45	n	n	35
O=C1c2ccccc2-c2onc3c(N4CCN(CCO)CC4)cc(N4CCN(C(=O)c5ccco5)CC4)c1c23	n	n	n	n	n	x
SMILES	Mot1-301 SUMO	PfHsp90 yeast 2	tim10-1 inh	tim23-1 inh	TIM10 inh	tim10-1 confirm
CCCN(C(=O)Cc1csc(-c2ccccc2)n1)C1CCS(=O)(=O)C1 (centres undefined)	n	n	n	n	n	x
CCC(C)C(=O)Nc1ccc(OC)cc1OC (centres undefined)	n	n	n	n	n	x
Cc1cc(NC(=S)Nc2cccnc2)ccc1Br	n	x	n	n	n	x
COc1ccc(-c2[nH]ncc2N=Nc2ccccc2)cc1	n	n	58	n	n	37
Cc1ccc(S(=O)(=O)c2c(C)nn(C(C)(C)C)c2OC(=O)C(C)(C)C)cc1	n	n	n	n	n	x
N#CCCN(Cc1ccccc1)C(=S)NC(=O)c1ccccc1	n	n	40	n	n	n
NNc1nc2c(F)cc(F)cc2s1	n	n	41	n	n	n
CC(NC(=O)Cc1cccs1)C(c1cccs1)N1CCN(c2ccccc2F)CC1 (centres undefined)	n	n	46	n	n	37
Cc1ccc(/C=C(\C#N)c2nn(-c3ccccc3)c(N)c2C#N)cc1	n	n	40	n	n	n
Cc1nnc(N/N=C/c2cccc(OCc3ccc(Cl)c(Cl)c3)c2)n1N	n	n	43.0	n	n	36.4
CC1=C(C(=O)N2CCc3ccccc32)C2(CCC(C)CC2)OC1=O (centres undefined)	n	n	48	n	n	33
N#Cc1cccc(-n2c(-c3ccccc3)nnc2-c2ccccc2)c1C#N	n	n	46	n	n	35
OCC1CCCN(c2nc(CN3CCCCC3)nc3scc(-c4ccccc4)c23)C1 (centres undefined)	n	n	40	n	n	n
O=C1/C(=C/c2ccsc2)N2CCC1CC2	n	n	n	n	n	x
CC(=O)c1nccs1	n	n	n	n	n	x
COC(=O)[C@]1(Cc2ccccc2)N[C@H](CN(C)C(=O)COc2ccccc2)[C@@H]2C(=O)N(Cc3ccccc3)C(=O)[C@@H]21	n	n	n	n	n	x
Cc1csc(NC(=O)CCn2c(=O)oc3ccc(Cl)cc32)n1	n	n	43.4	n	n	n
COc1cc(C(=O)N/N=C(\C)c2ccc(NC(=O)Cc3ccccc3)cc2)ccc1O	n	n	n	n	n	x
CCN(CC)c1ccc(C(=O)NNC(=O)CN2C(=O)NC3(CCCCC3)C2=O)cc1	n	x	n	n	n	x
Cc1ccc(NC(=O)c2sc3ncnc(N4CCN(c5ccccn5)CC4)c3c2C)c(C)c1	n	n	48	n	n	n
O=C(COc1ccc(Cl)cc1Cl)N/N=C/c1ccc[nH]1	n	n	44.2	n	n	n
CCCN(CC(=O)Nc1ccccc1OC)C(=O)c1ccc2[nH]c3c(c2c1)CC(C)CC3 (centres undefined)	n	n	41	n	n	n
N=C(N)N=Nc1c(O)[nH]c2ccc(Br)cc12	n	n	n	n	n	x
CN(CC(=O)Nc1ccc(F)c(F)c1F)C(=O)Cc1ccc(S(=O)(=O)N2CCOCC2)s1	x	n	x	x	x	x
C=CCc1c(C)nc(SC)nc1Nc1ccccc1	n	x	44	n	n	n
SMILES	Mot1-301 SUMO	PfHsp90 yeast 2	tim10-1 inh	tim23-1 inh	TIM10 inh	tim10-1 confirm
COC(=O)Sc1nc(N2CCOCC2)c2c(c1C#N)CC(C)(C)OC2	n	n	45.4	n	n	31.4
C=CC(=O)Oc1ccc(N2Cc3ccccc3C2=O)cc1	n	x	59.5	n	n	67.7
Cc1ccccc1C(=O)NNC(=S)NC(=O)c1cccs1	n	n	53	n	n	n
COc1cccc(NC(=O)C2C3CCC4C(CCC32)C4(Cl)Cl)c1 (centres undefined)	n	n	42	n	n	n
CCOc1ccc(NC(=S)Nc2ccc(OCC)cc2)cc1	n	n	n	n	n	x
O=C(COc1ncnc2ccc(Br)cc12)NC1CCCC1	n	n	n	n	n	x
COCCCN1CN(S(=O)(=O)c2ccc(Cl)cc2)c2nc3ccccc3nc21	n	n	n	n	n	x
CCOc1ccc(C(OC(=O)c2ccco2)C(=O)NCc2ccc(C)cc2)cc1 (centres undefined)	n	n	43	n	n	n

Screens as filed in PubChem BioAssay.
